In all, about 300,000 compounds went through this assay and about 37,000 (12%) were called active. Many of the other results were omitted from the sample, so actives are more common in it than they were. A number with no mark means an inactive call. No stated cut-off is given here; in the data, active means max response mostly above about 13% (no sharp cut-off); inactive means mostly below about 14%.
Experiment: Cycloheximide Counterscreen for Small Molecule Inhibitors of Shiga Toxin; further: read at 38.3 µM for the half of the compounds with a filed dose; 0% is about no effect
Settings: cell reporter, cycloheximide protein synthesis inhibition counterscreen; active compounds read high
Cc1c(Cl)cccc1NC(=O)[C@@]1(CC(=O)O)CC(/C=C/c2ccccc2)=NO1 showed a max response of 9.29%. In the case of Cc1ccc(OCC(=O)Nc2ccc(S(=O)(=O)Nc3ccccn3)cc2)cc1, the max response is reported as 1.04%. In the case of S=C(NCCCc1cnc[nH]1)NCCCN(Cc1ccc(Cl)c(Cl)c1)c1ccc(Br)cn1, the max response is reported as -1.98%. COc1cc(C(=O)NN(CCC#N)C2=NS(=O)(=O)c3ccccc32)cc(OC)c1OC showed a max response of -4.44%. COc1cccc(N(CC(=O)NC2CCCCCC2)S(=O)(=O)c2ccccc2)c1 showed a max response of 1.89%. Compound O=C(COC(=O)c1cccs1)Nc1ccccc1Cl has a max response of -1.99%. For Cc1ccc(COc2ccc(/C=N/NC(=O)CN3CCCCC3)cc2)cc1, the max response was 32.7% (active). For COc1ccccc1C(=O)Nn1cnnc1, the max response was -2.95%. Work on COc1ccc(C(=O)CSc2nccc(=O)[nH]2)cc1 yielded a max response of 8.3%. NS(=O)(=O)c1ccc(-c2ccc(/C=C3\SC(=O)NC3=O)o2)cc1 gave a max response of -2.44%. In the case of CCN(CC)S(=O)(=O)c1ccc(C(=O)N2CCN(C3=NS(=O)(=O)c4ccccc43)CC2)cc1, the max response is reported as 7.96%. With COC(=O)c1cccc(C(=O)N2CCC(CCC(=O)NCc3ccc(F)cc3)CC2)c1 the max response was -0.695%. With N#CC(=C1SC=CS1)c1nc(-c2ccccc2)cs1 the max response was 58.5% (active). For Cc1cc2nc(SCCN3CCOCC3)[nH]c2cc1C, the max response was 32.3% (active). With Cc1noc(C)c1CCC(=O)O the max response was -2.43%. With COc1ccc(-c2c(C)cc3oc(=O)cc(-c4ccccc4)c3c2C)cc1C=O the max response was 19.9%. With COc1ccccc1Nc1nc(N)nc(CN(C)C2CCCCC2)n1 the max response was -1.19%. With Cc1cc(C)n2nc(CNS(=O)(=O)c3c(F)c(F)c(F)c(F)c3F)nc2n1 the max response was 1.02%. COc1cc(OC)cc(C(=O)N[C@H](C(=O)Nc2nc3ccccc3[nH]2)C(C)C)c1 showed a max response of 0.422%. With O=C1C=CC(=O)N1c1ccc(N2CCCCC2)cc1 the max response was 8%. With Nc1nonc1-n1nnc(C(=O)N/N=C\c2ccncc2)c1CN1CCCCC1 the max response was -1.14%. Work on CCc1nnc(NC(=O)c2nc3nccc(C)n3n2)s1 yielded a max response of -2.71%. Compound CCCn1c(C2CCCN2c2nc(-c3ccc(C)cc3)cs2)nc2cc(Cl)c(N3CCCCC3)cc21 (stereo not given) has a max response of 2.93%. In the case of COc1ccc(CCNS(=O)(=O)c2cccc3cccnc23)cc1OC, the max response is reported as -1.86%. Compound Cc1nnc(SCc2nc3ccccc3nc2C)s1 has a max response of -3.4%. Work on O=C(CCCNS(=O)(=O)c1cccc2nsnc12)NCCN1CCN(c2ccccc2F)CC1 yielded a max response of -4.37%. In the case of COc1ccc(NC(=O)C2COc3ccccc3O2)cc1 (stereo not given), the max response is reported as 41% (active). With O=C(c1cc(-c2ccc(Cl)cc2)on1)N1CCN(c2ccccc2)CC1 the max response was 30.2% (active). In the case of Cc1nnc(N(Cc2ccco2)C(=O)c2ccno2)s1, the max response is reported as -2.88%. CC(=O)N(c1ccc2oc(=O)sc2c1)S(=O)(=O)c1ccc(C)cc1 showed a max response of -5.66%. For Cc1ccc(NC(=O)NC(=O)c2ccccc2)cc1F, the max response was 25.9% (active). For COc1cc(OC)cc(C(=O)OCC(=O)Nc2sccc2C(N)=O)c1, the max response was 16.2% (active). In the case of CSc1ccc(S(=O)(=O)N2CCC(C(=O)NCCc3ccccc3)CC2)cc1, the max response is reported as 0.47%. O=C(Nc1ccccc1N1CCOCC1)c1csc2c1CCCC2 gave a max response of 8.7%. In the case of O=C(N/N=C1\CCSC1)c1cc(Cl)ccc1O, the max response is reported as 18.7% (active). For CC(=O)c1sc2nc(SCC(=O)N3CCCCC3)[nH]c(=O)c2c1C, the max response was -3.21%. NC(=O)C1CCN(C(=O)CC2C(=O)NCCN2Cc2cccc(Oc3ccccc3)c2)CC1 (stereo not given) showed a max response of -2.74%. With CCOC(=O)C1CCN(Cc2nnc(-c3cccc(Br)c3)o2)CC1 the max response was -0.93%. With CCOc1ccc(-n2c(SCC(N)=O)nnc2-c2ccco2)cc1 the max response was -1.88%. For Cc1nn(CC(=O)N2CCCCC2)c(=O)c2nn(-c3ccccc3)c(C)c12, the max response was -0.579%. For COc1cc(C(=O)NC(=S)NCc2ccco2)cc(OC)c1OC, the max response was 2.82%. Compound Cn1cc(S(=O)(=O)Nc2ccc(Cl)cc2Cl)c(=O)n(C)c1=O has a max response of -2.38%. COc1ccc(C(=O)N/N=C2\CCS(=O)(=O)c3ccc(F)cc32)cc1OC showed a max response of -4.85%. For Cc1ccc(S(=O)(=O)NC2CCCCCC2)cc1C(N)=O, the max response was -1.91%. Compound Cn1c(SCC(=O)N2CCCC2)nnc1-c1cccs1 has a max response of 11.6%. For COc1ccc(C(C(O)C(=O)c2c[nH]c3ccccc23)N2CCN(c3ccccc3)CC2)cc1 (stereo not given), the max response was 11.6% (active). In the case of C=CCn1c(CCNC(=O)c2cccs2)n[nH]c1=S, the max response is reported as 2.82%. For CN(C)c1nc(Nc2ccc(Cl)c(Cl)c2)nc(N(C)C)n1, the max response was 1.57%. For Cc1ccc(S(=O)Cc2ccc(C(=O)N3CCN(C4CCCCC4)CC3)o2)cc1 (stereo not given), the max response was 0.779%. Work on COc1ccc(/C=N/NC(=O)C(C)N(c2ccc(OC)cc2)S(C)(=O)=O)cc1 (stereo not given) yielded a max response of -4.86%. For O=C(Cn1cc(/C=N/NC(=O)c2cccc(C(F)(F)F)c2)c2ccccc21)Nc1ccc(F)cc1, the max response was 2.04%. In the case of O=C(CC1Nc2ccccc2NC1=O)Nc1ccccc1NC(=O)CC1Nc2ccccc2NC1=O (stereo not given), the max response is reported as 34.5% (active). With CCn1ccnc1CN(C)C(=O)c1cc(COc2ccc(Cl)cc2OC)on1 the max response was 39.1% (active). Cc1ccc(NS(=O)(=O)c2ccc(C(C)(C)C)cc2)cn1 gave a max response of -1.83%. In the case of CC(=O)Nc1ccc(C(=O)CSc2nc3ccc(C)cc3[nH]2)cc1, the max response is reported as 19.9% (active). In the case of CCN(CC)c1ccc(C(=O)OCC(=O)c2ccco2)cc1, the max response is reported as 7.36%. Compound N#Cc1ccccc1NC(=O)COc1c(Br)cc(Br)c2cccnc12 has a max response of -3.08%. NC(=S)Nc1c(Cl)cccc1Cl gave a max response of 4.66%. CCOC(=O)c1c(NC(=O)CCCN2CCOCC2)sc2c1CC(C)(C)OC2 showed a max response of 12.6%. In the case of Cc1csc(Nc2ccc(Cl)cc2)[n+]1-c1ccc(Cl)cc1, the max response is reported as 8.25%.
